40 compounds from PubChem BioAssay (Tox21) can be followed below.

Activity calls are given as the source filed them. A call without a number means that no potency is given here. The call rests on the fitted dose curve.

Chain of Gonadotropin-releasing hormone receptor (Homo sapiens) (P30968 whole entry, looked up): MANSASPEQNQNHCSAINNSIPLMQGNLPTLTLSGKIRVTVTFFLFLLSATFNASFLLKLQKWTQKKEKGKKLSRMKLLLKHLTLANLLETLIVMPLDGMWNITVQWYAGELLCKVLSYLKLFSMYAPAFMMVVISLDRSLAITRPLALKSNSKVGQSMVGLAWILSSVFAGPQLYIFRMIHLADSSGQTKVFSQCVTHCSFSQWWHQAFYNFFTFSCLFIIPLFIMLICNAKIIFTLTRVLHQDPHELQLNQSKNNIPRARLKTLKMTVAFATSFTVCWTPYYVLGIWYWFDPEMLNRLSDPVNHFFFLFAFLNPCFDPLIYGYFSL

This experiment has as its target Gonadotropin-releasing hormone receptor (Homo sapiens) (UniProt P30968). As to the kind of experiment: Human gonadotropin-releasing hormone receptor (GnRHR) small molecule agonists, calcium flux assay in GnRHR-HEK293 cells (AID 1920063). Further: nearly all actives have a fitted effect of over 35% in size. The settings on record: calcium flux fluorescence, agonist mode; series mostly up to 57.6 µM. An excerpt: National Center for Advancing Translational Sciences [NCATS]
Division of Preclinical Innovation [DPI]
U.S. Environmental Protection Agency [EPA]
National Institutes of Environmental Health Sciences [NIEHS]
National Toxicology Program [NTP]
U.S. Food and Drug Administration [FDA]
Gonadotropin-releasing hormone receptor (GnRHR) is a G-protein-coupled receptor (GPCR) and acts (through phospholipase C) to increase intracellular inositol trisphosphate and then release intracellular calcium stores. Cell-based GnRHR-Hek293 calcium influx assay is using HEK293 cells that have been genetically engineered to express the human GnRHR, which activity can be measured by calcium signaling. A compound/drug can activate (agonist) GnRHR that can be monitored by levels of intracellular calcium.
GnRHR-HEK293 cells developed by Codex Corp contain human GnRHR reporter gene, which was stably integrated into HEK 293 cells. The compound activation can be detected by fluorescence intensity via calcium flux assay. This cell line has been used to screen the Tox21 10K compound library to identify GnRHR agonists.
GnRHR-Hek293 cells were dispensed at 1500cells/4uL/well in 1536-well black wall/clear bottom plates using a multidrop dispenser. After the assay plates were incubated at a 37 C/5% CO2 incubator for 18 hours, 4 uL of Calcium Dye Solution was added to each well. The plates were incubated at 37 C for 1 hour. For agonist mode, 23 nL of compounds dissolved in DMSO, positive controls or DMSO only was transferred to the assay plate by a pin tool station. The fluorescence intensity in the plates was measured using FDSS 7000EX kinetic plate reader with a filter set of Ex/Em=480/540 for 3 min at 1 sec intervals. Each test compound was measured at 15 concentrations and in triplicates.
For `c1ccc2n[nH]nc2c1`, the Potency entry was “inactive”.
The same measure for `O=C(OCCOCCOC(=O)c1ccccc1)c1ccccc1`: “inactive”; for `CC(=O)O[C@]1(C(C)=O)CC[C@H]2[C@@H]3C=C(Cl)C4=CC(=O)CC[C@]4(C)[C@H]3CC[C@@]21C`: “inactive”; for `CCOC(=O)NNc1nncc2ccccc12`: “inactive”.
As to `CCCc1cc(=O)[nH]c(=S)[nH]1`, the Potency entry was “inactive”.
The same measure for `Brc1ccc(Br)c(Br)c1`: “inactive”.
The same measure for `CCNc1cccc(C)c1`: “inactive”; for `O=C(O)c1ccccc1Nc1cccc(C(F)(F)F)c1`: “inactive”; for `CCOC(=O)C(C#N)=C(c1ccccc1)c1ccccc1`: “inactive”.
The same measure for `C=CC(C)CCCC(C)(C)O` (stereo not given): “inactive”; for `c1ccc(Nc2ccccc2)cc1`: “inactive”.
As for `CC1=CC(C)(C)Nc2ccccc21`, the Potency entry is “inactive”.
The same measure for `O=C(O)CS`: “inactive”; for `NC(N)=O`: “inactive”.
The same measure for `O=C(OCc1ccccc1)c1ccc(O)cc1`: “inactive”; for `CC(C)(N)CO`: “inactive”.
The same measure for `O=c1[nH]cnc2c1ncn2[C@H]1CC[C@@H](CO)O1`: “inactive”; for `CC1=CC2C3CC(C=C3C)C2C1` (stereo not given): “inactive”.
Consider `CCOC(=O)c1ccc(O)cc1`, for which the Potency entry is “inactive”.
With `CCN(CC)C(=O)c1cccc(C)c1`, the Potency entry is “inactive”.
The same measure for `C=C[Si](OCCOC)(OCCOC)OCCOC`: “inactive”; for `O=C(O)Cc1c[nH]c2ccccc12`: “inactive”; for `C=C(C#N)C(=O)OCC`: “inactive”.
The same measure for `Cc1ccc(O)c(-n2nc3ccccc3n2)c1`: “inactive”; for `CC(C)=CCO`: “inactive”; for `Cn1c(=O)c2[nH]cnc2n(C)c1=O`: “inactive”.
The same measure for `Cc1ccc(S(=O)(=O)N=C=O)cc1`: “inactive”.
For the compound `Cc1ccccc1Cl`, the Potency result is “inactive”.
The same measure for `COC(=O)c1ccccc1O`: “inactive”.
For the compound `CCCCCCCCCCN`, the Potency entry was “inactive”.
The same measure for `O=C(c1ccccc1)c1ccc(O)c(O)c1O`: “inactive”; for `CC(O)CN(CCN(CC(C)O)CC(C)O)CC(C)O` (stereo not given): “inactive”; for `C[Si](C)(C)O[Si](C)(C)C`: “inactive”.
The same measure for `O=C(Cl)c1cccc(C(=O)Cl)c1`: “inactive”; for `COCCOCCOC`: “inactive”; for `C=C(C)CC(C)(C)C`: “inactive”.
Turning to `C=C(C)C(=O)OCCOC(=O)C(=C)C`, the Potency result is “inactive”.
The same measure for `CCNc1ccccc1`: “inactive”; for `O=C(O)CCCCC(=O)O`: “inactive”.
The same measure for `O=S(=O)(O)c1ccc(O)cc1`: “inactive”.
